# Bcl-xL primary: inhibitors of human Bcl-xL, primary screen, biochemical, fluorescence polarization, HTS | AID 2129, 2009 | Bcl-2-like protein 1 (Homo sapiens), Q07817 | inhibition, % at 10.9 µM | GST-Bcl-xL / FITC-Bim BH3 peptide fluorescence polarization | hit rate 0.7% among 320,000;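 active means inhibition above the mean of all tested compounds plus 3 SD, cutoff set per campaign, cut at about 30% in these data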;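 further: 0% = DMSO wells and 100% = unlabeled Bim-BH3 peptide competitor; inhibitors lower millipolarization by displacing the labeled peptide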
# Target sequence (Q07817 whole entry, looked up): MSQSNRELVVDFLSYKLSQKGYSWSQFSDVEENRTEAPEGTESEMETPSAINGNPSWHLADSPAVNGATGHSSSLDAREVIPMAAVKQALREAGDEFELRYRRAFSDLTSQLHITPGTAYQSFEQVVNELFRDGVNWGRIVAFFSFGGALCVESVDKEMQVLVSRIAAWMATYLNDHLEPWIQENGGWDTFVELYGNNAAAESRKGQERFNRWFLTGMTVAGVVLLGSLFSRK
# EBV gp42 block: Epstein-Barr virus gp42 inhibitors, primary screen, biochemical, uHTS, fluorescence polarization. Glycoprotein 42 (Epstein-Barr virus (strain AG876)), Q1HVG2. Fluorescence polarization binding assay, mP read-out. inhibition, % (tested at 21.74 µM). hit rate 0.42% among 220,000. AID 1085, 2008; in the data active means inhibition above about 50%
# Target sequence (Q1HVG2 whole entry, looked up): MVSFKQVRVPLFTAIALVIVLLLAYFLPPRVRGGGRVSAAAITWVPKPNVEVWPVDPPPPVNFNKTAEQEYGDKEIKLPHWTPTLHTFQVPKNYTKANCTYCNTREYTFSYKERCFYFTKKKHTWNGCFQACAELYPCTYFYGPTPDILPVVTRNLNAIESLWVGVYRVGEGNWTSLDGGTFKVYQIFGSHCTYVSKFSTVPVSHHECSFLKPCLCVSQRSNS
# MEX-5 binding: MEX-5 zinc finger RNA-binding disruptors – biochemical, C. elegans, fluorescence polarization, MLPCN library, primary screen; activity score (negative = inhibition of binding), % at 10 µM; hit rate 0.38% among 300,000; MEX-5/FITC-TCR2 RNA binding; hits give low values; Zinc finger protein mex-5 (Caenorhabditis elegans), Q9XUB2;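 active means inhibition past about -25% in most replicates, and total fluorescence under double the plate's negative control median, limit read from the data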;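 further: 0% = DMSO and -100% = 5 µM competing unlabeled TCR2 RNA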
# E coli Lon inh: inhibitors of E. coli Lon protease, primary screen, biochemical, fluorescence polarization. P0A9M0. purified E. coli Lon protease. inhibition, % at 7.94 µM. hit rate 0.42% among 360,000; in the data active means inhibition above about 13%, passing the limit was not always enough;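 further: 0% = enzyme with probe and DMSO and 100% = no enzyme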
# GLD-1 RNA inh: GLD-1/TGE RNA complex disruptors, primary screen, biochemical, fluorescence polarization; inhibition, % at 5.96 µM; hit rate 0.44% among 320,000; AID 2280, 2010; purified GLD-1 + fluorescein TGE RNA;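 active means percent inhibition above a per-plate cutoff, the plate mean of test compounds plus 3 SD, cut at about 30% in these data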;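 further: 0% = DMSO wells with GLD-1 and probe and 100% = wells lacking GLD-1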
# Numbers without * were called inactive; ? = inconclusive; nt = not tested or not shown. Only some compounds are listed: those with a hit (about 1.3% of all), similar ones and a draw of the others.
SMILES,Bcl-xL primary,EBV gp42 block,MEX-5 binding,E coli Lon inh,GLD-1 RNA inh
CCOC(=O)c1c(C)n(C)c2ccc(OC)c(NC(=O)CN3CCN(C(=O)c4ccco4)CC3)c12,-2,-17,2,0,4
Cc1cccc(OCC(O)Cn2ccnc2C)c1 (stereo unspecified),9,nt,-1,8,2
COc1cc(C(=O)NC(=S)NNC(=O)c2cnccn2)cc(OC)c1OC,6,1,-47*,3,5
Cc1sc(/C=C2\C(=O)ON=C2c2ccccc2)cc1Br,-6,7,-31*,nt,-10
N#C/C(=C\c1cccnc1)C(=O)Nc1ccccc1,31*,-6,nt,-1,29
Cc1ccc(S(=O)(=O)[N-]c2nc3ccccc3nc2-n2cc[n+](Cc3ccccc3)c2)cc1,8,0,3,-10,7
CC(NC(=O)c1cc2cc(F)ccc2[nH]1)c1ccccc1 (stereo unspecified),1,nt,1,8,-1
CCC1c2ccc(C)n2CCN1C(=O)Nc1ccc(F)cc1 (stereo unspecified),45*,-1,-1,7,24
Cc1sc(N2CCN(S(=O)(=O)c3ccc4c(c3)NC(=O)CO4)CC2)nc1-c1ccccc1,7,nt,2,-12,-6
Cc1nc2ccccc2c2c(N)c3ccccc3n12,35*,12,2,4,26
O=c1[nH][nH]c2c(N=Cc3ccccc3O)ccc(F)c12,nt,12,nt,25*,nt
COc1ccc(C=C2SC(=O)NC2=O)cc1OC,nt,nt,nt,3,nt
COC(=O)Nc1ccc([N+](=O)[O-])cc1OC,2,-2,-1,-2,-5
O=C(CSc1nc(-c2ccccc2)nc2c1Cc1ccccc1O2)Nc1ccccc1,3,-5,1,nt,1
COc1ccc(N2C3=C(CC4=C2CCCC4=O)C(=O)CCC3)cc1,75*,19,-4,-3,7
O=C(O)CSc1cc(NS(=O)(=O)c2ccc(Br)cc2)c2ccccc2c1O,21,nt,-71*,11,10
C=CCn1c(=N)n(CC(O)c2ccco2)c2ccccc21 (stereo unspecified),34*,4,-1,4,15
CCC(C)Sc1ccc(-c2nc3ccc(C)cn3c2NC2CCCCC2)cc1 (stereo unspecified),48*,nt,-3,nt,15
O=C(O)c1ccc(CN2C(=O)c3cccc4c([N+](=O)[O-])ccc(c34)C2=O)cc1,nt,nt,-6,44,nt
N#CC1=C(N)OC2=C(CC/C2=C\c2ccc(F)cc2)C1c1ccc(F)cc1 (stereo unspecified),-41,61*,-2,nt,-7
COc1ccc(C(=O)/C=C/Nc2ccc([N+](=O)[O-])cc2C)c(OC)c1,-7,-20,?,-13,-7
Cc1cc2nc3ccc(=[N+](C)C)cc-3sc2cc1N,nt,-8,-48*,2,nt
Cc1ccc2[nH]c3c(c2c1)CN(C(=O)CN(C)CC1OCCO1)CC3,58*,8,-7,9,53*
Cc1ccccc1C(=O)N=c1ccn(-c2nc3ccccc3nc2NS(=O)(=O)c2ccc(F)cc2)cc1,34*,nt,?,3,5
NC(=O)CSc1ccc(S(=O)(=O)N2CCOCC2)cn1,38*,nt,nt,13,20
SMILES,Bcl-xL primary,EBV gp42 block,MEX-5 binding,E coli Lon inh,GLD-1 RNA inh
CN(CCc1ccccn1)C(=O)CC1C(=O)NCCN1Cc1ccc(-c2ccccc2)cc1 (stereo unspecified),14,1,0,10,7
COc1ccc(NC(=O)Cn2ncc(Cl)c(Cl)c2=O)cc1S(=O)(=O)N1CCOCC1,8,61*,1,-6,2
Cc1ccc(S(=O)(=O)Nc2cc3c4c(c2)CCN4C(=O)CC3)cc1,5,nt,-4,2,8
C/C(=C\COc1ccc2ccc(=O)oc2c1)CC[C@@H](O)C(C)(C)O,160*,nt,nt,0,5
CC1Cc2ccccc2N1C(=O)CN1CCC(n2nnc3cc(C(F)(F)F)ccc32)CC1 (stereo unspecified),0,100*,2,-10,-2
CC1(C(=O)NS(=O)(=O)C2CC2)CCCN(C(=O)c2cccnc2Oc2ccccc2)C1 (stereo unspecified),nt,nt,nt,-11,nt
COc1cccc(C2c3c(oc4ccccc4c3=O)C(=O)N2Cc2ccco2)c1 (stereo unspecified),-3,nt,-48*,-1,-5
O=C(NC1CC1)C1Nc2ccc(OC(F)(F)F)cc2C2C=CCC12 (stereo unspecified),4,nt,0,-1,4
COCCCNC(=O)c1ccc2c(=O)n(Cc3ccc(OC)cc3)c(=O)[nH]c2c1,-1,-4,-1,-3,3
Cc1ccc2c(c1)C1CN(C)CCC1N2S(=O)(=O)c1ccccc1F (stereo unspecified),4,nt,nt,-2,3
COc1ccc(-n2c(C)ccc2-c2ccccc2)cn1,107*,nt,0,29,89*
COc1ccc(-c2cn[nH]c2-c2ccc(OCc3ccc(F)cc3)cc2O)cc1OC,-3,-3,2,9,6
Cn1c2ccccc2c2cc(/C=N/NC(=O)c3cc(O)ccc3O)ccc21,32*,nt,1,5,8
COc1ccc(S(=O)(=O)N(C)C[C@H]2Oc3c(NC(=O)NC(C)C)cccc3C(=O)N([C@H](C)CO)C[C@@H]2C)cc1,nt,nt,nt,5,-2
O=C(NC1CC1)c1cc(-c2ccco2)nc2ccccc12,nt,84*,0,-1,nt
COC(=O)/C=C1\C(=O)N(c2nc3ccc(OC)cc3s2)C(=S)N1c1ccc(F)cc1,2,-20,-1,nt,3
Cc1cc(Cl)ccc1OCC(=O)NNC(=O)c1cnccn1,3,4,-5,10,6
COCCCN1CC(=O)N2C(c3cccc(C)c3)c3[nH]c4ccccc4c3C[C@H]2C1=O (stereo partly specified),5,nt,3,4,0
O=C(c1ccco1)N1CCN(c2nc3ccccc3n3nnnc23)CC1,41*,33,-3,-28,6
CN(CCO)c1nc(N)c2c(N)nc3c(c2c1C#N)CC(=O)N3Cc1cccs1,36*,6,2,4,-1
O=C(O)c1cccc(NC(=O)c2cccc(S(=O)(=O)N3CCc4ccccc4C3)c2)c1,8,-23,-3,0,2
COc1ccc(/C=N/NC(=O)CCN2CCN(c3ccccc3)CC2)c(OC)c1OC,-1,4,3,-10,-4
O=C(O)Cn1c(-c2ccccc2)cc2ccccc21,-1,nt,2,4,8
COc1ccc(CCn2c(=N)c(C(=O)NC3CCCC3)cc3c(=O)n4cccc(C)c4nc32)cc1,11,nt,-3,-4,-5
Cc1cc(C)c[n+](-c2nc3ccccc3nc2[N-]S(=O)(=O)c2ccc(Br)s2)c1,62*,66*,-10,-1,16
